Assay results as given in PubChem BioAssay (NCATS).
Inconclusive results are not listed. A number with no mark means an inactive call. Calls of active or inactive are those of the source. Calls follow the shape of the dose curve; as a rule, active = well fitted inhibition curve with a large enough effect; inconclusive = small, poorly fitted or top-dose-only effect; inactive = no such curve, though single readings can be large or run the other way.

What follows are molecules tested on Zika virus NS2B-NS3 protease (linked construct) (assay: Primary screen NINDS Rhodamine qHTS for Zika virus inhibitors (AID 1347160; also: nearly all actives have a fitted effect of over 55% in size)). Settings: purified NS2B-NS3 protease, Rhodamine110 substrate fluorescence; series mostly up to 57.1 µM; activity change, negative = inhibition: at the top concentration.
Procedure, shortened: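 Purified NS2B-NS3 protease with the NS2B hydrophilic domain joined by a flexible linker (25 nM) in 10 mM Tris-HCl pH 8.0, 0.01% Tween 20, preincubated 15 min at RT with compound; Rhodamine110 peptide substrate 1.5 µM; fluorescence change over 15 min; 4-parameter Hill fit.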
% is scaled to controls: 0 for no effect and ±100 for the full control effect; potency is read from the fitted curve at half-maximal effect.

Row | Compound | activity change, negative = inhibition | outcome | Potency
1 | OC[C@H]1O[C@@H](Oc2ccccc2)[C@H](O)[C@@H](O)[C@@H]1O | -12.5% | – | –
2 | COC(=O)C1=CO[C@@H](O[C@@H]2O[C@H](CO)[C@@H](O)[C@H](O)[C@H]2O)[C@H]2[C@@H]1CC(OC)O[C@@H]2C (stereo partly drawn) | -14.2% [at 33.1 µM] | – | –
3 | CC1OC(OC2C(O)C(OC3CCC4(C)C(CCC5(C)C4CC=C4C6CC(C)(COC7OC(CO)C(O)C(O)C7O)CC(O)C6(C)CCC45C)C3(C)C)OC(C(=O)O)C2O)C(O)C(O)C1OC1OCC(O)C(O)C1O (stereo not drawn) | -26.7% [at 15.1 µM] | – | –
4 | O=C(c1ccc2nccnc2c1)N1CCCCC1 | – | inactive | –
5 | C=C1C[C@]23C[C@H]1CC[C@H]2[C@]1(C)CCC[C@@](C)(C(=O)O)[C@H]1[C@@H]3C(=O)O | -25.9% [at 33.1 µM] | – | –
6 | O=C(Nc1ccn[nH]1)c1c(F)cccc1F | – | inactive | –
7 | Cc1cccc(/C=N/Nc2cc(N3CCOCC3)n3nc(-c4ccncc4)cc3n2)c1 | -2.84% | – | –
8 | O=C(Nc1ccccc1)N1CCN(Cc2ccc3ccccc3n2)CC1 | 21.3% | – | –
9 | C=CCC1=C[C@]2(OC)[C@H](C)[C@@H](c3ccc(O)c(OC)c3)O[C@]2(OC)CC1=O | -6.88% [at 33.1 µM] | – | –
10 | CC1(C)CCC2(C(=O)OC3OC(CO)C(O)C(O)C3O)CCC3(C)C(=CCC4C5(C)CCC(O)C(C)(C(=O)O)C5CCC43C)C2C1O (stereo not drawn) | -18.6% [at 15.1 µM] | – | –
11 | Cc1cc(C(N)=O)ccc1-n1c(CCC(=O)O)ccc1-c1ccc(-n2ccnc2)cc1 | -18.2% | – | –
12 | CC(=O)CCC1=C(C)C(O[C@@H]2O[C@H](CO)[C@@H](O)[C@H](O)[C@H]2O)C(O)CC1(C)C (stereo partly drawn) | 1.44% [at 33.1 µM] | – | –
13 | Nc1nc2c(c(=O)[nH]1)C[C@@H](CCc1ccc(C(=O)N[C@@H](CCC(=O)O)C(=O)O)cc1)CN2 | 30% | – | –
14 | COc1ccc(/C=C/C(=O)O[C@H]2[C@H](O[C@H]3[C@@H]4C=CO[C@@H](O[C@@H]5O[C@H](CO)[C@@H](O)[C@H](O)[C@H]5O)[C@@H]4[C@@]4(CO)O[C@@H]34)O[C@@H](C)[C@H](O)[C@H]2OC(C)=O)cc1 | 24.7% [at 15.1 µM] | – | –
15 | COC(=O)C(C)C1CCC2(C)C(=O)C=CC(C)(O)C2C1O (stereo not drawn) | -14.5% | – | –
16 | COC(=O)N1CCC(n2ncc3c(N4CCOCC4)nc(-c4ccc(NC(=O)Nc5ccc(CO)cc5)cc4)nc32)CC1 | 19.2% | – | –
17 | CC1(C)CCCC2(C)C1CC(=O)C13CC(CCC12)C(O)(CO)C3 (stereo not drawn) | -18.5% [at 33.1 µM] | – | –

Row | Compound | activity change, negative = inhibition | outcome | Potency
18 | CN1CCN(C(=O)c2ccc3cc(CCNc4ncnc5ccc(C#N)cc45)ccc3c2)CC1 | 29.9% | – | –
19 | CC(C)C[C@H](CC(=O)NO)C(=O)N[C@H](C(=O)N[C@@H](C)C(=O)NCCN)C(C)(C)C | -11.4% [at 10.7 µM] | – | –
20 | CC(=O)OC1C(O)CC2(C)C(CCC(C)C23Cc2c(O)cc(CO)c(C=O)c2O3)C1(C)C (stereo not drawn) | – | inactive [at 33.1 µM] | –
21 | N[C@H]1Cc2ccccc2N(O)C1=O | – | inactive | –
22 | C/C=C/c1ccc(O[C@@H]2O[C@H](CO)[C@@H](O)[C@H](O)[C@H]2O)c(OC)c1 | -12.2% [at 33.1 µM] | – | –
23 | CCOCc1cc(OC)c(-c2ccc(C[C@H](NC(=O)c3c(F)cccc3F)C(=O)O)cc2)c(OC)c1 | 11% | – | –
24 | CCC(O)C(C)C1CCC(C(C)C(=O)O)O1 (stereo not drawn) | -5.36% | – | –
25 | C=C(C(=O)O)C1CCC2(C)CCC(O)C(=C)C2C1 (stereo not drawn) | – | – | 8.91 µM (active)
26 | CC(=O)SCC(=O)c1ccc(NS(=O)(=O)c2ccc(OCCCN(C)C)cc2)nc1 | -12.1% | – | –
27 | COc1c2c(c(C)c3c1C(=O)OC3)OC1(C)CC(O)C34OC(OC)(CC(OC(C)=O)C3(C)C1C2)OC4(C)C (stereo not drawn) | -21.2% [at 33.1 µM] | – | –
28 | CC1(C)CCCC2(C)C(CO)C(CO)=CCC12 (stereo not drawn) | -10.6% | – | –
29 | CCCCOC(=O)NC(=O)C1c2ccccc2Oc2ccccc21 | -9.32% | – | –
30 | Nc1nc(Nc2ccc(S(N)(=O)=O)cc2)n(C(=S)Nc2c(F)cccc2F)n1 | 33.8% | – | –
31 | N#C[C@@H]1C[C@H](F)CN1C(=O)CNC1[C@H]2CN(C(=O)c3ccc(F)cc3)C[C@@H]12 (stereo partly drawn) | 5.11% | – | –
32 | C/C=C/C=C/[C@@H]1O[C@](O)([C@H](CC)C(=O)NC/C=C/C=C(\C)[C@@H](OC)[C@@H](C)C2OC(/C=C/C=C/C=C(\C)C(=O)c3c(O)cc[nH]c3=O)[C@H](O)[C@@H]2O)[C@H](O)[C@H](O)C1(C)C (stereo partly drawn) | – | inactive [at 15.1 µM] | –
33 | CC1=CC(=O)[C@H]2C(C)(C)CCC[C@]2(C)[C@@]1(O)CO | -6.86% | – | –
